Experiment [1] can be described thus: Her2 expression decrease, cell viability multiplex – SKBR3 breast tumor cells, AlphaScreen, ATP viability, primary screen (AID 461;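 active = Her2 level under about 52% in both replicate screens, with viability over 70% of control, limit read from the data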;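 for Her2 level: lower value means less Her2 protein in the cells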;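 for viability: percent of carrier control wells set as 100% viability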). The conditions noted are these: SKBR3 Her2 protein level, 18-24 h, measured here: SKBR3 viability, ATP luminescence, at 10 µM.
The target in experiment [2] is Receptor tyrosine-protein kinase erbB-2 (Homo sapiens) (UniProt P04626). The description is as above. The conditions noted are these: 18-24 h, at 10 µM, stronger effect = lower value.
Receptor tyrosine-protein kinase erbB-2 (Homo sapiens), sequence (P04626 whole entry, looked up): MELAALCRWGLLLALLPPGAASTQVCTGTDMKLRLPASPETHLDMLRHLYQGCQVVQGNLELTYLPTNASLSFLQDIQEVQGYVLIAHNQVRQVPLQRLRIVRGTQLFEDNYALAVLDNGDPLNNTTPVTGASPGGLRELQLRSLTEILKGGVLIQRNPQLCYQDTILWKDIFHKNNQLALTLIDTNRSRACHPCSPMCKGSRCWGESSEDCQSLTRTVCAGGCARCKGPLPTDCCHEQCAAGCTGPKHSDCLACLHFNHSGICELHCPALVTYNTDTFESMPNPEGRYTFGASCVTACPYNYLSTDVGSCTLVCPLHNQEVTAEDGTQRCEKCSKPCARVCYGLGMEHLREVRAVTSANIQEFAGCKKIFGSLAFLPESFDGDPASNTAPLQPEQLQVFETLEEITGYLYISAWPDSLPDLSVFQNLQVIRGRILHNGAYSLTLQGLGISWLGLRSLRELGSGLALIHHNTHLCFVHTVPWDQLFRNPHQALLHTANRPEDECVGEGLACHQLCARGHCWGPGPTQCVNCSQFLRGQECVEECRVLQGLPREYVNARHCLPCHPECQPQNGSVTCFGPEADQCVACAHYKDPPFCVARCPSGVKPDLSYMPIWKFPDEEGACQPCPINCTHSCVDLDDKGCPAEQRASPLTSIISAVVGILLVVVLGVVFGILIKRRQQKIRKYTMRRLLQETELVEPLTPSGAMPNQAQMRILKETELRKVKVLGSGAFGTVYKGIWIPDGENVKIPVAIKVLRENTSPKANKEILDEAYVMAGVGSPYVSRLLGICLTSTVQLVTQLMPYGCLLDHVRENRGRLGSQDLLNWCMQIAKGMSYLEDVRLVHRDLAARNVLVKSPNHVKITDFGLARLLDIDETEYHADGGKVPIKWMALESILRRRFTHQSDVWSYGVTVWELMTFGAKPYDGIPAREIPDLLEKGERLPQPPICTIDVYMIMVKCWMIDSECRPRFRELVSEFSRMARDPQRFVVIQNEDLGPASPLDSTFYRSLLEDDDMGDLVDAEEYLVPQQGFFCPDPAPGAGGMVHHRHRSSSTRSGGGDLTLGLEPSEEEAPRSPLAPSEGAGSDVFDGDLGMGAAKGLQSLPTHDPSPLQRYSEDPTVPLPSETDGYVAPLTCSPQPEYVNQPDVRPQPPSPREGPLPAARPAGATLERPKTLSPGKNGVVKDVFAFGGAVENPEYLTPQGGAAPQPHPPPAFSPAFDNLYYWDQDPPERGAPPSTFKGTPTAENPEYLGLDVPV
Experiment [3] can be described thus: reduced viability of SK-BR-3 breast cancer cells – cell-based, 24 h, human, pilot screen (AID 572;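 active = viability at or below 10% of carrier control in both of two separate runs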;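 note: compound exposure lasted between 18 and 24 h rather than exactly 24 h; 100% = carrier-treated control wells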). As to conditions: SK-BR-3 viability, CellTiter-Glo luminescence, at 10 µM, stronger effect = lower value. For orientation: In ATP-based viability assays light output follows the ATP content of the culture.
Experiment [4] can be described thus: HUVEC growth inhibition – cell-based, human, primary screen (AID 575;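 active = viability at or below 30% in both replicate assays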;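 note: 100% = median of untreated cell wells with 0.1% DMSO on each plate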). The conditions noted are these: HUVEC proliferation, CellTiter-Glo luminescence, 72 h; at 10 µM; stronger effect = lower value.
Experiment [5] in a line: H69AR cell proliferation blockers – human, duplicate replicates, primary screen (AID 580).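 Note: 100% = mean luminescence of untreated wells and 0% = no signal.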 As to conditions: H69AR lung tumor cells viability, ATP luminescence, 72 h; at 10 µM; stronger effect = lower value.
Experiment [6] is described as follows: MRP1 drug-resistance reversers in H69AR cells – cell-based, doxorubicin co-treatment, pilot screen (AID 601;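 active = viability loss from added drug above about 55%, and viability with drug at most 40%, in both replicates, limit read from the data, passing the limit was not always enough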). As to conditions: CellTiter-Glo, 72 h, at 10 µM; for differential viability (reversal): stronger effect = higher value.
The nature of experiment [7]: yeast transport mutant growth inhibition pilot in 384-well plates, post-Golgi transport modulator project (AID 636; in the data active = inhibition above about 31%). The conditions noted are these: absorbance 615 nm, about 18 h, stronger effect = higher value.
Experiment [8] can be described thus: growth suppression of yeast trafficking mutant, preliminary HTS, modulators of trafficking downstream of Golgi apparatus project, 1536-format plate, OD 615 nm (AID 637; in the data active = inhibition above about 30%). As to conditions: yeast transport mutant growth, absorbance 615 nm, 18 h; stronger effect = higher value.
Experiment [9] in a line: S. cerevisiae growth inhibition in permissive medium (OD615), pilot counter-assay for S. cerevisiae lifespan shortening project, permissive growth control (AID 705;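 active = growth inhibition above 25% in both replicates, a cutoff set 3 SD above the mean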). The conditions noted are these: OD615, 24 h, at 10 µM, stronger effect = higher value.
Experiment [10] in a line: S. cerevisiae growth inhibition in restrictive medium, OD615, pilot screen, restrictive growth control, yeast lifespan reduction project (AID 706;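 active = growth inhibition above a set limit, 3 SD over mean compound inhibition, in both replicates, cut at about 43% in these data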;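 note: modified DeaD lifespan yeast strain shifted to restrictive glucose medium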). As to conditions: OD615, 48 h, at 10 µM, stronger effect = higher value.
A short description of experiment [11]: doxorubicin toxicity protection in MRP-1 cells – H69AR cells, CellTiter-Glo, duplicate, MRP-1 activator project, pilot screen (AID 807;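 active = viability increase at or above a cutoff of the median across tested compounds plus 3 SD, cut at about 8.5% in these data, passing the limit was not always enough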;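 note: compound pretreatment 18-22 h then 72 h combined with doxorubicin; 0% = doxorubicin alone and 100% = vehicle without doxorubicin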). The conditions noted are these: H69AR viability with doxorubicin, CellTiter-Glo luminescence; at 10 µM; stronger effect = higher value.
Experiment [12] can be described thus: viability of HCT116 without oncogenic beta-catenin – human colon tumor cells, pilot screen (AID 823;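 active = cell viability at or below a set limit in both duplicate runs, the limit being the all-compound median minus 4 SD, cut at about 23% in these data, passing the limit was not always enough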;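 note: 0% = wells killed by 20 µM Hyamine and 100% = untreated DMSO cell wells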). As to conditions: HCT116 beta-catenin knockout viability, CellTiter-Glo, 60 h; at 10 µM; stronger effect = lower value.
The nature of experiment [13]: viability of PTEN-null HCT116 cells – cell-based, HCT116 clonal line, CellTiter-Glo, pilot screen (AID 824;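 active = viability at or below 27.92% in each of two runs, the all-compound median minus 4 SD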;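 note: 0% = 20 µM Hyamine control and 100% = vehicle cell control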). As to conditions: HCT116 PTEN-deleted viability, 60 h, at 10 µM, stronger effect = lower value.
Experiment [14] can be described thus: RAM pathway blockade in budding yeast – dse1pr::URA3 reporter, 5-FOA selection, pilot screen (AID 869;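 active = inhibition over a set limit, the all-compound mean plus 3 SD, in both replicate runs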;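 note: 0% = DMSO wells with no growth and 100% = 10 µM 1-NA-PP1 with full growth; RAM network block rescues cells from 5-FOA so hits raise OD615 growth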). As to conditions: S. cerevisiae dse1pr::URA3 5-FOA growth, OD615, 2 d; at 10 µM; stronger effect = higher value; strain carries analog-sensitive mutant Cbk1 kinase.
The nature of experiment [15]: RAM signaling pathway blockade in yeast – S. cerevisiae, Pdr1DBD-CYC8 efflux-inhibited sensitized strain, primary screen (AID 1298;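 active = RAM network inhibition above 8.4% in each of two replicates, 3 SD over the compound average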;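 note: 0% = DMSO untreated cells without growth and 100% = 10 µM 1-NA-PP1 full growth; higher means more yeast growth rescued from 5-FOA killing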). The conditions noted are these: S. cerevisiae cbk1-as DSE1-URA3 strain, 5-FOA growth OD615, 2 d; at 50 µM; stronger effect = higher value.
Where [16] appears, read: H69AR cells + 2 uM doxorubicin, measured here: viability with 2 uM doxorubicin, stronger effect = lower value.
The mark [17] stands for this setting: H69AR cells, compound alone cytotoxicity.

Structures are written as SMILES. Inconclusive results are not listed. Active and inactive are the calls of the source.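 Rule for the calls, unless noted: active = viability at or under a set limit in both replicates, limit being median viability minus 3 SD (cut at about 48% in these data, passing the limit was not always enough); inconclusive = at or under the limit in just one replicate; inactive = at or above the limit in both replicates.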

As usually defined, the viability is a read-out of living cells in per cent, often relative to untreated cells. As usually defined, the inhibition is the drop in the measured response relative to a control, in per cent.

Take `CCn1c(C(=O)N2CCC(C(=O)N3CCN(c4ccccn4)CC3)CC2)cc2sccc21`: the viability in [1] is 95%; in [3], 95% (inactive); in experiment [4], 93.4% (inactive); in experiment [5], 87.1% (inactive); in experiment [6] (setting [16]), 54.2%; in experiment [6] (setting [17]), 87.1%. Also, the figures for the viability in experiment [12] and in experiment [13] were 78.3% (inactive) and 78.2% (inactive), respectively. Besides, the Her2 level in [2] was 108% (inactive). Moreover, the differential viability (reversal) in experiment [6] (H69AR cells + 2 uM doxorubicin) is 32.9% (inactive). The inhibition in experiment [7] is -2.8% (inactive); in [8], -3.5% (inactive); in experiment [14], 0.93% (inactive). Further, the growth inhibition in experiment [9] was -11.8% (inactive); in experiment [10], -12.2% (inactive). For the same compound, the viability increase in experiment [11] was -3.83% (inactive). The RAM network inhibition in experiment [15] was 1.16% (inactive).
As to `COc1ccc(CCNC(=O)C2(C)CCC(=O)N2Cc2ccc3c(c2)OCO3)cc1OC` (stereo not drawn), the viability in [1] is 77.5%; in experiment [3], 77.5% (inactive); in experiment [4] it was 88.2% (inactive); in experiment [5] it was 92.8% (inactive); in experiment [6] (setting [16]), 87.2%; in experiment [6] (setting [17]), 92.8%. Moreover, the figures for the viability in experiment [12] and in [13] were 102% (inactive) and 97.5% (inactive), respectively. Also, in experiment [2], the Her2 level was 98% (inactive). Also, the differential viability (reversal) in experiment [6] (H69AR cells + 2 uM doxorubicin) was 5.6% (inactive). Moreover, the inhibition in [7] is -2.69% (inactive); in [8] it was -5.17% (inactive); in [14], 0.985% (inactive). The growth inhibition is -13.9% (inactive) in experiment [9] and -25.8% (inactive) in [10]. Also, in experiment [11], the viability increase is 0.26% (inactive). The RAM network inhibition in [15] was 1.36% (inactive).
As to `CC(=O)N1c2c(cc(Br)cc2S(=O)(=O)N2CCN(c3ccccn3)CC2)CC1C` (stereo not drawn), the viability in [1] is 80.5%; in experiment [3] it was 80.5% (inactive); in experiment [4], 64.9% (inactive); in experiment [5], 86.6% (inactive); in experiment [6] (setting [16]) it was 90.2%; in [6] (setting [17]), 86.6%. Further, the viability in experiment [12] is 99.1% (inactive); in [13], 95.6% (inactive). Further, the Her2 level in experiment [2] was 106% (inactive). Besides, the differential viability (reversal) in experiment [6] (H69AR cells + 2 uM doxorubicin) is -3.56% (inactive). Also, the inhibition in experiment [7] was -1.05% (inactive); in [8] it was 24.6% (inactive); in experiment [14], 0.77% (inactive). Moreover, the growth inhibition in experiment [9] was 6.66% (inactive); in experiment [10] it was 1.97% (inactive). Also, the viability increase in experiment [11] was 1.49% (inactive). The RAM network inhibition in experiment [15] was 0.3% (inactive).
For the compound `Cc1ccnc(NC(=O)C2CCC(CNc3c(N4CCCC4)c(=O)c3=O)CC2)c1` (stereo not drawn), the viability in [1] is 93%; in experiment [3], 93% (inactive); in experiment [4], 92.2% (inactive); in experiment [5] it was 90.2% (inactive); in experiment [6] (setting [16]), 89%; in [6] (setting [17]), 90.2%. In addition, the values for the viability in [12] and in [13] were 72.4% (inactive) and 71.6% (inactive), respectively. Also, the Her2 level in experiment [2] was 93.5% (inactive). Further, in [6] (H69AR cells + 2 uM doxorubicin), the differential viability (reversal) is 1.23% (inactive). Besides, the inhibition in experiment [7] was -0.64% (inactive); in experiment [8], -3.83% (inactive); in [14], 0.595% (inactive). Moreover, the growth inhibition in experiment [9] is -3.06% (inactive); in experiment [10], 4.16% (inactive). In experiment [11], the viability increase was -1.61% (inactive). Also, in experiment [15], the RAM network inhibition is -0.21% (inactive).
Turning to `COC(=O)Cc1cc(=O)[nH]c(Nc2nc3ccccc3o2)n1`, the viability in [1] was 104%; in experiment [3] it was 104% (inactive); in experiment [4] it was 74.6% (inactive); in experiment [5] it was 78.3% (inactive); in experiment [6] (setting [16]), 69.8%; in experiment [6] (setting [17]), 78.3%. Also, the results for the viability in experiment [12] and in [13] were 102% (inactive) and 97.9% (inactive), respectively. Further, in experiment [2], the Her2 level was 99.5% (inactive). Further, in experiment [6] (H69AR cells + 2 uM doxorubicin), the differential viability (reversal) is 8.41% (inactive). Moreover, the inhibition in experiment [7] is -1.03% (inactive); in [8], -3.33% (inactive); in [14], 1.03% (inactive). Moreover, the growth inhibition in [9] is 3.62% (inactive); in experiment [10], 1.2% (inactive). For the same compound, the viability increase in experiment [11] was -2.4% (inactive). In experiment [15], the RAM network inhibition is 5.31% (inactive).
`CC(C)c1ccc(C(O)c2cnc(C(C)C)n2C)cc1` (stereo not drawn): the viability in [1] was 112%; in [3], 112% (inactive); in experiment [4], 116% (inactive); in experiment [5], 88.1% (inactive); in [6] (setting [16]), 81.6%; in experiment [6] (setting [17]), 88.1%. Further, the viability in [12] is 96.4% (inactive); in [13], 91% (inactive). Besides, in [2], the Her2 level is 92% (inactive). For the same compound, the differential viability (reversal) in experiment [6] (H69AR cells + 2 uM doxorubicin) was 6.51% (inactive). Moreover, the inhibition in experiment [7] is -4.13% (inactive); in experiment [8], 2.5% (inactive); in [14], 0.355% (inactive). Also, the growth inhibition in [9] was -6.82% (inactive); in [10] it was -0.345% (inactive). For the same compound, in experiment [11], the viability increase is 0.64% (inactive). Besides, in experiment [15], the RAM network inhibition was 1.77% (inactive).
For the compound `CC(C)c1ncc(C(O)c2cccc3ccccc23)n1C` (stereo not drawn), the viability in experiment [1] was 97.5%; in experiment [3], 97.5% (inactive); in experiment [4] it was 113% (inactive); in experiment [5], 87.5% (inactive); in experiment [6] (setting [16]), 83.5%; in experiment [6] (setting [17]), 87.5%. Moreover, the viability in [12] is 81.6% (inactive); in [13] it was 79.1% (inactive). In experiment [2], the Her2 level is 129% (inactive). In addition, in experiment [6] (H69AR cells + 2 uM doxorubicin), the differential viability (reversal) is 4.07% (inactive). Further, the results for the inhibition in [7], in experiment [8] and in experiment [14] were -4.68% (inactive), -5.5% (inactive) and 1.15% (inactive), respectively. For the same compound, the figures for the growth inhibition in experiment [9] and in experiment [10] were -21.2% (inactive) and -7.64% (inactive), respectively. The viability increase in experiment [11] was -0.83% (inactive). For the same compound, the RAM network inhibition in experiment [15] is 0.82% (inactive).
For `CCOc1ccc(S(=O)(=O)N2CCN(c3ccc(C)cc3C)CC2)cc1`, the viability is 98.5% in experiment [1]; 98.5% (inactive) in experiment [3]; 90.1% (inactive) in [4]; 90.1% (inactive) in [5]; 105% in experiment [6] (setting [16]); 90.1% in experiment [6] (setting [17]). For the same compound, the viability in experiment [12] is 65.6% (inactive); in [13], 83.5% (inactive). Besides, in experiment [2], the Her2 level was 114% (inactive). For the same compound, the differential viability (reversal) in experiment [6] (H69AR cells + 2 uM doxorubicin) was -14.9% (inactive). The inhibition was -5.07% (inactive) in [7], -4.67% (inactive) in [8] and 2.64% (inactive) in [14]. The growth inhibition in experiment [9] was 7.69% (inactive); in experiment [10] it was 5.65% (inactive). Also, the viability increase in experiment [11] was -0.07% (inactive). Also, the RAM network inhibition in experiment [15] was 6.67% (inactive).
As to `CC1(C)CC(=O)C=C(Nc2ccc(OCC(F)(F)C(F)F)cc2)C1`, the viability is 95% in experiment [1]; 95% (inactive) in experiment [3]; 92.8% (inactive) in experiment [4]; 103% (inactive) in experiment [5]; 89.9% in experiment [6] (setting [16]); 103% in experiment [6] (setting [17]). Besides, the viability in experiment [12] is 89.5% (inactive); in [13], 90.2% (inactive). Further, the Her2 level in experiment [2] is 104% (inactive). In addition, in [6] (H69AR cells + 2 uM doxorubicin), the differential viability (reversal) is 12.9% (inactive). Also, the inhibition was 0.38% (inactive) in [7], -12.3% (inactive) in [8] and -0.6% (inactive) in experiment [14]. For the same compound, the growth inhibition is -3.99% (inactive) in experiment [9] and 5.75% (inactive) in [10]. Also, in experiment [11], the viability increase was 1.17% (inactive). Moreover, the RAM network inhibition in [15] is 3.07% (inactive).

Source of the values: PubChem BioAssay.
